Test results from PMC4336329 (PLoS ONE, 2015).
The campaign covered roughly 310,000 compounds. About 14,000 (4.5%) showed an effect of 50% or more. Effects have a minus sign here. This is one part of a sample in which strong results are shown more often than they occur.

These compounds were tested against human ether-à-go-go-related gene (hERG) potassium channel (human, UniProt Q12809) (assay: primary screen, population patch clamp on CHO cells stably expressing hERG; higher = less effect of the substance).
Chain of human ether-à-go-go-related gene (hERG) potassium channel (Q12809 whole entry, looked up): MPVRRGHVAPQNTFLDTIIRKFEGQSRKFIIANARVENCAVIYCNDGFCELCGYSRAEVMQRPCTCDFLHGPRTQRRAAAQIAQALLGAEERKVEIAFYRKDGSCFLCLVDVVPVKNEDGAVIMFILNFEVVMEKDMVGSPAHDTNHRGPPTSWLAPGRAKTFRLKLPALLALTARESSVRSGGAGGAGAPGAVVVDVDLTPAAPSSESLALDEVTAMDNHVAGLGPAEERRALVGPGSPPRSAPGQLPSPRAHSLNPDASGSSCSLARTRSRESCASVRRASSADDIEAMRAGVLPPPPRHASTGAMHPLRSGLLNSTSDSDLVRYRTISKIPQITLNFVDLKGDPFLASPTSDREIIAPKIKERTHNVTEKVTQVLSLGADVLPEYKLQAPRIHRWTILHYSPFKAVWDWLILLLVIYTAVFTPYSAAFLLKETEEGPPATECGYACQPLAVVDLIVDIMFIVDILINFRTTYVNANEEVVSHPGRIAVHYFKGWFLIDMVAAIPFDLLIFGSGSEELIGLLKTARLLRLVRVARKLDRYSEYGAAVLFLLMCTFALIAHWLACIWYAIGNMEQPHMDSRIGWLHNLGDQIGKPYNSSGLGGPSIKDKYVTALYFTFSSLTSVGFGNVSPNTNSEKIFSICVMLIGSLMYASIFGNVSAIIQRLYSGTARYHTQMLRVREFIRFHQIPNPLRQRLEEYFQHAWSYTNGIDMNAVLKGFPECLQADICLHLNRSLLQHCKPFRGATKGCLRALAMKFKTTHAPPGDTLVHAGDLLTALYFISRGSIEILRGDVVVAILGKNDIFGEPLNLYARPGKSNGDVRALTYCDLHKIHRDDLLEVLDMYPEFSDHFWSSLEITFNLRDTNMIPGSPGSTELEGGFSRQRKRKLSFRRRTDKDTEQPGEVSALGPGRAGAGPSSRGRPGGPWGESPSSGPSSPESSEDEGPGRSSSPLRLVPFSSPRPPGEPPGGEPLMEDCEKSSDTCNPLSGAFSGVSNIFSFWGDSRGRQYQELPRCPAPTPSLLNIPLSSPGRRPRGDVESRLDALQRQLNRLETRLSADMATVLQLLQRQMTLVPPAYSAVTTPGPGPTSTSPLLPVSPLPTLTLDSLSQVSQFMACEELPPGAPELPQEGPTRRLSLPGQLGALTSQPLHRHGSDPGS
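Note: peak tail current of the secondary pulse compared with the same well before compound.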

Row | Compound | hERG current change (%, negative = inhibition) at 10uM
1 | CCCCCn1c(=O)[nH]c2cc(C(=O)NCCCN3CCCCC3)ccc2c1=O | -33.5%
2 | CCc1cc(=O)oc2cc(C)cc(OCC(=O)NCC3CCC(C(=O)O)CC3)c12 (stereo not drawn) | 4.34%
3 | CN(C)CCNc1oc(-c2cccc(Cl)c2)nc1C#N | -36.2%
4 | CCOC(=O)N1CCN(C(=O)c2cc3c(=O)n4cccc(C)c4nc3s2)CC1 | -9.84%
5 | CCCCCn1c(=O)c(C(=O)Nc2cccc(C)c2)c(O)c2ccccc21 | 20.7%
6 | COc1ccc2cc(C)c(SCC(=O)Nc3cc(C)on3)nc2c1 | 6.5%
7 | COc1ccc2nc(SC)cc(C)c2c1 | 16.5%
8 | COc1cc(C(=O)O)cc(Br)c1OC1CCCC1 | 20.6%
9 | Cl.OC(CNC1CCCC1)COc1c(F)cc(Br)cc1F (stereo not drawn) | -27.3%
10 | COc1ccccc1/C=C/C=N/NC(=O)c1cnccn1 | 13.5%
11 | CC(C)c1nc(SCC(=O)N2CCCC2)c2c(=O)n(C)c(=O)n(C)c2n1 | -21.8%
12 | Cc1ccc(C(=O)N2CCCCC2)cc1S(=O)(=O)N1CCOCC1 | 22%
13 | Cc1cccc(-c2nsc(SCC(=O)Nc3cc(C)on3)n2)c1 | 16.1%
14 | Oc1cccc(C2c3[nH]c4ccccc4c3CCN2Cc2ccoc2)c1 (stereo not drawn) | -29.6%
15 | COc1cccc(NC(=O)CSc2nnc3c(n2)[nH]c2ccc(C)cc23)c1 | 8.36%
16 | CC(Oc1ccc(Cl)cc1Cl)C(=O)NCCC1=CCCCC1 (stereo not drawn) | 4.46%
17 | O=C(CCN1C(=O)S/C(=C\c2cccs2)C1=O)Nc1nccs1 | 9.41%
18 | CC1=NCCc2c1[nH]c1ccccc21 | -22.7%
19 | COc1ccc(NC(=O)c2ccc3c(=O)n4c(nc3c2)CCCCC4)cc1 | -40%
20 | Cc1ccsc1/C=N/NC(=O)CNC(=O)c1ccc(S(=O)(=O)N2CCOCC2)cc1 | 2.86%
21 | Cc1ccc2c(c1)C1CN(C)CCC1N2S(=O)(=O)c1ccc(Oc2ccc([N+](=O)[O-])cc2)cc1 (stereo not drawn) | -21.3%
22 | O=C(CSCc1ccc([N+](=O)[O-])cc1)NCCSCc1ccccc1 | -70.1%

Row | Compound | hERG current change (%, negative = inhibition) at 10uM
23 | O=C(NCCCN=C1NS(=O)(=O)c2ccccc21)c1ccco1 | -10%
24 | O=[N+]([O-])c1ccc(-c2ccc(S(=O)(=O)NCCN3CCCC3)cc2)cc1 | -77.7%
25 | CCN(Cc1ccccc1OC)CC1CCCN(CCc2cccc(OC)c2)C1 (stereo not drawn) | -43.6%
26 | CC1=NN(C(C)C)C(=O)C1 | 8.62%
27 | O=C(Nc1nccs1)c1ccc(Br)cc1 | 12.1%
28 | CN(C)CCOc1ncnc2c1oc1ccccc12 | -13.5%
29 | O=C(CSc1ncn[nH]1)Nc1ccc2c(c1)OCCO2 | -26.9%
30 | O=C(Nc1cccc(NC(=O)c2ccccc2Cl)c1)c1ccc([N+](=O)[O-])o1 | -16.4%
31 | CC(C)COc1ccc(C/C(N)=N/n2cnnc2)cc1 | 30.4%
32 | O=C(NCCc1ccc(C(F)(F)F)cc1)C1CCC(=O)N(CCCc2ccccc2)C1 (stereo not drawn) | -50.2%
33 | CCCCOc1ccc(C(=O)N2CCNC(=O)C2CC(=O)OC(C)C)cc1 (stereo not drawn) | 13.1%
34 | O=C(CNS(=O)(=O)c1ccccc1)NCC(=O)OCc1ccccc1F | 13.7%
35 | Cc1cc(C(=O)NNC(=O)c2cccc([N+](=O)[O-])c2)n[nH]1 | 18.9%
36 | CCOc1ccc(/C=N/N2C(=O)C(CC(=O)Nc3ccc(F)cc3F)SC2=NC)cc1OC (stereo not drawn) | 3.82%
37 | COc1ccc(N2C(=O)CSC2c2cccs2)cc1 (stereo not drawn) | -3.37%
38 | COCCN1C(=O)c2cc(C(=O)Nc3cccc(F)c3)ccc2C1Nc1cccc(F)c1 (stereo not drawn) | 7.71%
39 | CCCCNC(=O)/C(=C\c1ccc([N+](=O)[O-])o1)NC(=O)c1ccccc1 | -39.8%
40 | O=CN1CCN(C(=O)Cc2ccc([N+](=O)[O-])cc2)CC1 | -25.6%
41 | Cn1ccnc1SCC(=O)c1cc2ccccc2o1 | 4.65%
42 | CCOc1ccc(NC(=O)C2CCCN(c3nn4c(=O)cc(C)nc4s3)C2)cc1 (stereo not drawn) | -7.14%
43 | CC(C)(C)NC(=O)NC(=O)CN1C(=O)NC(C)(c2ccccc2)C1=O (stereo not drawn) | 15.8%
44 | O=C(OCc1ccccc1)N1CCOCCN(C(=O)OCc2ccccc2)CCOCC1 | -64%

Row | Compound | hERG current change (%, negative = inhibition) at 10uM
45 | O=C(CN1CCN(Cc2ccccc2Cl)CC1)N/N=C/C=C\c1ccccc1[N+](=O)[O-] | -76.2%
46 | CC(C)(C)[C@H]1C=C(C(=O)N2CCN(Cc3ccc4c(c3)OCO4)CC2)O[C@@H](OCCCCO)C1 | -23.4%
47 | CCc1cc(=O)[nH]c(SCCCF)n1 | -50.2%
48 | Cc1ccc(NC(=O)CSc2nc3ccccc3c(=O)n2CCCC(=O)NCCCN2CCOCC2)cc1 | -52.6%
49 | Cc1ccc(NC(=S)N(CCN(C)C)Cc2cc3cccc(C)c3[nH]c2=O)cc1 | -55.6%
50 | O=C(CC1N=C2c3ccccc3N=C(SCc3ccc(Cl)cc3)N2C1=O)NCc1ccco1 (stereo not drawn) | -75.3%
51 | COc1ccc(CN(CC(=O)NCCc2ccccc2)C(=O)CCC(=O)Nc2ccccn2)cc1 | -27.1%
52 | COc1ccc(N2CCN(CC(=O)NCc3ccccc3)CC2)cc1 | 0.922%
53 | Cc1oncc1C(=O)NC(C)C | -3.53%
54 | Cc1ccc(C(=O)c2c3ccc(C(F)(F)F)cc3[n+]([O-])n2CCC(N)=O)cc1 | -66.2%
55 | COC(=O)c1sc2nc(CN3CCOCC3)nc(N3CCOCC3)c2c1C | 1.53%
56 | COc1ccc(N(C)S(=O)(=O)c2ccc3c(c2)CCC(=O)N3)cc1 | -9.5%
57 | CCCN1CCC(=O)N([C@H](CN=[N+]=[N-])CC(C)C)CC1 | 3.11%
58 | Fc1ccc(CSc2ccc3nnc(-c4ccccn4)n3n2)cc1 | -87.6%
59 | COc1ccc2cc(CCNC(=O)c3ccco3)c(=O)[nH]c2c1 | -2.81%
60 | O=C(CSc1nc2scc(-c3ccccc3)c2c(=O)[nH]1)NCCc1ccccc1 | -1.09%
61 | CCN(CC(=O)NCc1cccs1)C(=O)/C=C/c1ccc(C)cc1 | -29.4%
62 | CCn1cc(C(=O)N2CCCC2)c(=O)c2cc(S(=O)(=O)N3CCC(C)CC3)ccc21 | 6.02%
63 | Cc1ccccc1NS(=O)(=O)c1cc(C(=O)NCc2ccco2)ccc1C | -20.3%
64 | Cc1ccc(S(=O)(=O)Nc2ccc3c(c2)nc(CCN2CCOCC2)n3C)cc1 | -17.2%
65 | Cc1ccc(C(=O)NCc2ccco2)cc1S(=O)(=O)Nc1cccc(C)c1C | -32.2%
66 | Cc1cc(OC(=O)CCCNC(=O)OC(C)(C)C)c2c3c(c(=O)oc2c1)CCC3 | -9.18%

Row | Compound | hERG current change (%, negative = inhibition) at 10uM
67 | COc1ccc(OC)c(NC(=O)c2cccc(Cn3cc(Br)c([N+](=O)[O-])n3)c2)c1 | -13.9%
68 | CCOC(=O)c1cnc2ccc(OCC)cc2c1NCCN1CCOCC1.Cl | -67.9%
69 | O=C(CN(Cc1ccc(F)cc1)C(=O)CCC(=O)Nc1ccccn1)NCCc1ccccc1 | -15.7%
70 | Cl.Cn1c(=N)n(CC(O)c2ccccc2)c2ccccc21 (stereo not drawn) | -26.3%
71 | Cc1cccn2c(=O)c3cc(S(=O)(=O)c4ccccc4)c(=N)n(Cc4ccc(F)cc4)c3nc12 | 24.7%
72 | CC(=O)Oc1cc2c(cc1Cl)C(c1cccs1)CC1(CC(C)(C)NC(=S)N1)O2 (stereo not drawn) | 9.77%
73 | CC(=O)N1CCc2cc(Br)cc(S(=O)(=O)NCc3ccccn3)c21 | 7.02%
74 | Cc1cc(-n2c(SCc3ccccc3F)nc3n[nH]c(C)c3c2=N)ccc1Cl | 15.8%
75 | COc1ccc(CNCCC(c2ccccc2)c2ccc3c(c2)OCO3)cc1.Cl (stereo not drawn) | -75%
76 | Cc1ccc(CNC(=O)C23CN(Cc4ccccc4)CC2C(c2ccc([N+](=O)[O-])cc2)=NO3)cc1 (stereo not drawn) | -43.7%
77 | O=C(CN1CCC(c2nc3ccccc3[nH]2)CC1)Nc1ccc2c(c1)OCO2 | -53.1%
78 | Cc1cc(F)ccc1S(=O)(=O)NCC(c1ccc2c(c1)OCO2)N1CCOCC1 (stereo not drawn) | -16.8%
79 | CCOC(=O)N1CCc2c(sc(NC(=O)Cc3ccccc3)c2C(=O)c2ccc(OC)cc2)C1 | 13.7%
80 | CCc1ccc(NC(=O)CSc2nc3ccccc3c(=O)n2CCCC(=O)NCCCN2CCOCC2)cc1 | -66.6%
81 | COc1ccc(C(=O)Nc2ccc(Cl)cc2C(=O)NCc2ccco2)cc1 | -0.702%
82 | Cc1ccc2c(c1)C1CN(C)CCC1N2S(=O)(=O)c1ccc(C#N)cc1 (stereo not drawn) | -72.8%
83 | CCCC1Cc2nc(Cl)c(C#N)cc2CO1 (stereo not drawn) | 15.6%
84 | Cc1cccc(NC(=O)c2cc(C)nc3ccccc23)c1 | 14.7%
85 | O=c1[nH]c(C2CCN(S(=O)(=O)c3ccc(S(=O)(=O)NC4CC4)cc3)CC2)nc2c1nnn2Cc1ccc(F)cc1 | 3.81%
86 | O=C(CN(Cc1ccccc1)C(=O)CCC(=O)Nc1nccs1)NCc1ccc(F)cc1 | -1.38%
87 | Cc1cc(C)cc(NC(=O)CSc2ncc(S(=O)(=O)c3ccccc3)c(=O)[nH]2)c1 | 13.6%
